Measurements published in PubChem BioAssay (Tox21).
Results filed as inconclusive are left out. The source made the active and inactive calls. Calls come from the whole dose curve; as a rule, active = well fitted curve in the direction sought with a large enough effect in the repeat runs; inconclusive = weak or mixed curves; inactive = no such curve, though single readings can be large; an effect the other way counts as inactive or inconclusive.

How the values were obtained:
[1] = qHTS RealTime-Glo MT Cell Viability Assay in HepG2 cells - 40 hour (AID 1224870); note: nearly all actives have a fitted effect of over 50% in size
Outline: (§1)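 HepG2 cells mixed with RealTime-Glo MT reagents (NanoLuc plus cell-permeant prosubstrate) were seeded at 600 cells/well, incubated 5 h at 37 C/5% CO2, then pinned with compounds in DMSO; nonlytic luminescence tracked viability during 40 h treatment.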

[2] = A CellTox Green Cytotoxicity Assay to monitor cytotoxicity in HEK293 cells - 40 hour (AID 1224871); note: nearly all actives have a fitted effect of over 45% in size; note: potency is the fitted concentration of half-maximal effect
Outline: (§2)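 Homogeneous no-lysis format: HEK293 cell suspension mixed with CellTox Green reagent, seeded, incubated 5 h at 37 C/5% CO2, then dosed by pintool with compound in DMSO.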

[3] = qHTS RealTime-Glo MT Cell Viability Assay in HepG2 cells - 8 hour (AID 1224873); note: nearly all actives have a fitted effect of over 55% in size
Outline: as §1

[4] = qHTS RealTime-Glo MT Cell Viability Assay in HEK293 cells - 40 hour (AID 1224874); settings: RealTime-Glo luminescence; max response: active compounds read low; note: nearly all actives have a fitted effect of over 50% in size
Outline: (§3)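 Measured as luminescence from the same continuously cultured HEK293 wells at successive time points (0, 8, 16, 24, 32, 40 h) after compound addition. Reagent present from seeding; dosing at 5 h; incubation 37 C.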

[5] = A CellTox Green Cytotoxicity Assay to monitor cytotoxicity in HEK293 cells - 24 hour (AID 1224875); note: nearly all actives have a fitted effect of over 45% in size; note: potency is the fitted concentration of half-maximal effect; for activity change: series mostly up to about 77 µM
Outline: as §2

[6] = A CellTox Green Cytotoxicity Assay to monitor cytotoxicity in HepG2 cells - 16 hour (AID 1224876); note: nearly all actives have a fitted effect of over 45% in size; note: potency is the fitted concentration of half-maximal effect
Outline: (§4)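 Fluorescent DNA-binding dye, 600 HepG2 cells/well, 5 h preincubation then compound in DMSO; same plates read at 0–40 h, 37 C.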

[7] = qHTS RealTime-Glo MT Cell Viability Assay in HepG2 cells - 32 hour (AID 1224877); note: nearly all actives have a fitted effect of over 55% in size
Outline: (§5)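 Real-time, nonlytic viability: 600 HepG2 cells/well mixed with NanoLuc enzyme plus prosubstrate; 5 h settle, compound (DMSO) added by pintool; luminescence monitored over 40 h at 37 C.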

[8] = A CellTox Green Cytotoxicity Assay to monitor cytotoxicity in HepG2 cells - 24 hour (AID 1224878); note: nearly all actives have a fitted effect of over 45% in size
Outline: as §4

[9] = A CellTox Green Cytotoxicity Assay to monitor cytotoxicity in HepG2 cells - 40 hour (AID 1224879); note: nearly all actives have a fitted effect of over 40% in size
Outline: as §4

[10] = qHTS RealTime-Glo MT Cell Viability Assay in HEK293 cells - 0 hour (AID 1224880)
Outline: as §3

[11] = A CellTox Green Cytotoxicity Assay to monitor cytotoxicity in HEK293 cells - 32 hour (AID 1224881); note: nearly all actives have a fitted effect of over 40% in size; note: potency is the fitted concentration of half-maximal effect
Outline: as §2

[12] = A CellTox Green Cytotoxicity Assay to monitor cytotoxicity in HepG2 cells - 0 hour (AID 1224882); note: nearly all actives have a fitted effect of over 35% in size; note: potency is the fitted concentration of half-maximal effect
Outline: as §4

[13] = A CellTox Green Cytotoxicity Assay to monitor cytotoxicity in HEK293 cells - 8 hour (AID 1224884); note: nearly all actives have a fitted effect of over 35% in size; note: potency is the fitted concentration of half-maximal effect
Outline: as §2

[14] = qHTS RealTime-Glo MT Cell Viability Assay in HepG2 cells - 16 hour (AID 1224885); note: nearly all actives have a fitted effect of over 50% in size
Outline: as §5

[15] = qHTS RealTime-Glo MT Cell Viability Assay in HEK293 cells - 8 hour (AID 1224887); note: top concentration of the series differs between compounds; nearly all actives have a fitted effect of over 50% in size
Outline: as §3

[16] = A CellTox Green Cytotoxicity Assay to monitor cytotoxicity in HEK293 cells - 16 hour (AID 1224888); note: nearly all actives have a fitted effect of over 35% in size; note: potency is the fitted concentration of half-maximal effect
Outline: as §2

[17] = qHTS RealTime-Glo MT Cell Viability Assay in HepG2 cells - 0 hour (AID 1224889); note: nearly all actives have a fitted effect of over 50% in size
Outline: as §5

[18] = qHTS RealTime-Glo MT Cell Viability Assay in HEK293 cells - 24 hour (AID 1224886)
Outline: (§6)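 Cells + reagent dispensed (600 cells/well, HEK293) → 5 h at 37 C/5% CO2 → 23 nL compound in DMSO pinned → 40 h at 37 C → luminescence read at 0, 8, 16, 24, 32, 40 h.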

[19] = A CellTox Green Cytotoxicity Assay to monitor cytotoxicity in HepG2 cells - 32 hour (AID 1224883); note: nearly all actives have a fitted effect of over 50% in size; note: potency is the fitted concentration of half-maximal effect
Outline: as §4

[20] = qHTS RealTime-Glo MT Cell Viability Assay in HEK293 cells - 16 hour (AID 1224872)
Outline: as §6
% is set by controls: 0 for no effect and ±100 for the full control effect.

COC(=O)c1ccc2cc(C(=O)OC)ccc2c1
inactive: activity change, negative = cytotoxic [1] -0.864% [at 15.8 µM] | cytotoxicity increase [2] 3.01% [at 15.8 µM] | viability change, negative = cytotoxic [3] 6.16% [at 15.8 µM] | max response [4] -1.06% | activity change [5] 4.58% [at 15.8 µM, active compounds read high] | cytotoxicity increase [6] -13.5% [at 15.8 µM] | activity change, negative = cytotoxic [7] 0.0732% [at 15.8 µM] | cytotoxicity [8] -14.4% [at 15.8 µM] | cytotoxicity increase [9] -18% [at 15.8 µM] | activity change, negative = cytotoxicity [10] 3.21% [at 15.8 µM] | cytotoxicity increase [11] 1.19% [at 15.8 µM] | cytotoxicity [12] -8.67% [at 15.8 µM] | cytotoxicity increase [13] -0.0057% [at 15.8 µM] | activity change, negative = cytotoxic [14] 3.7% [at 15.8 µM] | activity change, negative = cytotoxicity [15] 0.421% [at 15.8 µM] | activity change [16] 2.83% [at 15.8 µM, active compounds read high] | activity change, negative = cytotoxicity [17] 9.21% [at 15.8 µM]

CC1=NN(c2cc(Cl)c(S(=O)(=O)O)cc2Cl)C(=O)C1N=Nc1ccc(S(=O)(=O)O)cc1 (stereo unspecified)
inactive: Potency [1] | Potency [2] | outcome [3] | max response [4] 4.23% | Potency [5] | Potency [7] | Potency [11] | Potency [12] | Potency [13] | outcome [14] | Potency [18] | Potency [15] | Potency [16]

CCCCCCn1c(=O)c2c(ncn2C)n(C)c1=O
inactive: Potency [1] | Potency [2] | max response [4] -1.75% | Potency [5] | Potency [6] | Potency [7] | outcome [10] | Potency [11] | Potency [12] | Potency [19] | Potency [13] | Potency [18] | Potency [15] | Potency [16] | Potency [17]

O=C(O)[C@@H]1CSCN1
inactive: Potency [1] | Potency [2] | outcome [3] | max response [4] 2.01% | Potency [5] | Potency [6] | Potency [7] | Potency [9] | outcome [10] | Potency [11] | Potency [12] | Potency [13] | outcome [14] | Potency [18] | Potency [15] | Potency [16] | Potency [17]

CCCC1CCC(=O)O1 (stereo unspecified)
inactive: Potency [1] | Potency [2] | outcome [3] | Potency [5] | Potency [7] | Potency [8] | Potency [9] | outcome [10] | Potency [11] | Potency [12] | Potency [19] | Potency [13] | outcome [14] | Potency [18] | Potency [15] | Potency [16] | Potency [17]

O=C1CCC(C2CCCCC2)CC1
active: Potency [2] 49 µM | Potency [5] 43.6 µM | Potency [6] 38.9 µM | Potency [11] 43.6 µM | Potency [12] 38.9 µM | Potency [19] 38.9 µM | Potency [13] 43.6 µM | Potency [16] 43.6 µM
inactive: Potency [1] | outcome [3] | Potency [7] | outcome [10] | outcome [14] | Potency [17]

COc1cc2c(cc1N)oc1ccccc12
inactive: Potency [1] | Potency [2] | outcome [3] | Potency [5] | Potency [6] | Potency [7] | Potency [8] | Potency [9] | outcome [10] | Potency [11] | Potency [12] | Potency [19] | Potency [13] | outcome [14] | Potency [16] | Potency [17]

O=C(CCCl)NCc1ccccc1
inactive: Potency [1] | Potency [20] | outcome [3] | max response [4] -3.01% | Potency [5] | Potency [6] | Potency [7] | Potency [8] | Potency [9] | outcome [10] | Potency [11] | Potency [12] | Potency [19] | Potency [13] | outcome [14] | Potency [15] | Potency [16] | Potency [17]

CC(C)c1ccccc1
inactive: Potency [1] | Potency [20] | outcome [3] | max response [4] 1.09% | Potency [5] | Potency [6] | Potency [7] | Potency [8] | Potency [9] | outcome [10] | Potency [11] | Potency [12] | Potency [19] | Potency [13] | outcome [14] | Potency [18] | Potency [15] | Potency [16] | Potency [17]

NS(=O)(=O)c1cc(-c2nn[nH]n2)c(NCc2cccs2)cc1Cl
inactive: Potency [1] | Potency [20] | outcome [3] | max response [4] -3.29% | Potency [5] | Potency [6] | Potency [7] | Potency [8] | Potency [9] | outcome [10] | Potency [11] | Potency [12] | Potency [19] | Potency [13] | outcome [14] | Potency [18] | Potency [15] | Potency [16] | Potency [17]

O=C(O)CN(CCN(CC(=O)O)CC(=O)O)CCN(CC(=O)O)CC(=O)O
inactive: activity change, negative = cytotoxic [1] 0.22% [at 15.8 µM] | cytotoxicity increase [2] 19.7% [at 15.8 µM] | viability change, negative = cytotoxic [3] -0.356% [at 15.8 µM] | activity change [5] 15.9% [at 15.8 µM, active compounds read high] | cytotoxicity increase [6] 29.9% [at 15.8 µM] | activity change, negative = cytotoxic [7] 0.371% [at 15.8 µM] | cytotoxicity [8] 28.9% [at 15.8 µM] | cytotoxicity increase [9] 29.3% [at 15.8 µM] | activity change, negative = cytotoxicity [10] 6.1% [at 15.8 µM] | cytotoxicity increase [11] 18.1% [at 15.8 µM] | cytotoxicity [12] 20.5% [at 15.8 µM] | cytotoxicity increase [19] 22% [at 15.8 µM] | cytotoxicity increase [13] 18.1% [at 15.8 µM] | activity change, negative = cytotoxic [14] -0.409% [at 15.8 µM] | activity change [16] 12.4% [at 15.8 µM, active compounds read high] | activity change, negative = cytotoxicity [17] -4.51% [at 15.8 µM]
